PubChem BioAssay
Values without a mark were called inactive.

Test: changes in parasitized red cell lysis, either direction – P. falciparum Indochina, OD700, 3 h, PSAC antagonist project, primary screen (AID 1156)
Conditions: P. falciparum-infected erythrocytes, osmotic lysis, higher = more signal, called active from +8 up or from −8 down

SMILES | z-score
CC[C@@H]1C=C(C(=O)O)[C@H](c2ccc(Br)cc2)N1S(=O)(=O)c1ccc(C)cc1 | -0.187
O=C1c2ccccc2[C@](Cc2ccccc2I)(C(=O)NCCN2CCOCC2)[C@H](c2ccc(CO)cc2)N1Cc1ccccc1Cl | 1.01
COC(=O)[C@@]1(Cc2ccc(OC)cc2)[C@H]2c3cc(C(=O)N4CCCC4)n(CCN4CNCC4=O)c3C[C@H]2CN1C(=O)c1ccccc1 | 0.775
COC(=O)[C@@]1(Cc2ccc(OC)cc2)[C@@H]2C(=CC(=O)[C@H]2CC(=O)C(=O)N2CCCC2)CN1C(=O)c1ccccc1 | 1.51
C=CCNC(=O)[C@@H]1[C@H]2C(=O)O[C@H](c3ccccc3)[C@H](c3ccccc3)N2[C@H](c2ccc(O)cc2)[C@@]12C(=O)N(C(=O)OCCOC)c1ccc(C#CCNC(N)=O)cc12 | 0.537
Cc1ccc(S[C@]2(C(=O)NCCCN(C)C)CC(=O)N(Cc3cc(C(F)(F)F)cc(C(F)(F)F)c3)[C@@H]2c2ccc(CO)cc2)cc1 | -0.0534
COc1ccc([Si](C)(C)[C@H]2[C@H](CCO)O[C@@]3(C(=O)N(Cc4ccc(N(C=O)c5ccccc5)cc4)c4ccccc43)[C@@H]2C)cc1 | -0.149
[N-]=[N+]=Nc1ccccc1[C@H]1OC(c2ccc(OCCCO)cc2)=N[C@@]1(CCS(=O)(=O)c1ccccc1)C(N)=O | 1.48
NC(=O)NCC#Cc1ccc2c(c1)[C@]1(C(=O)N2)[C@H](c2ccccc2OCCO)N2[C@H](c3ccccc3)[C@H](c3ccccc3)OC(=O)[C@H]2[C@@H]1C(=O)Nc1nc2ccccc2s1 | -5.62
CCCC=C(CCC)[C@@H](NC(=O)c1cccs1)c1ccc(C(F)(F)F)cc1 | 1.36
CN(C)C(=O)[C@]1(Cc2ccccc2N=[N+]=[N-])N=C(c2ccc(OCCCO)cc2)O[C@@H]1c1ccccc1N=[N+]=[N-] | 1.15
COC(=O)[C@@]1(Cc2ccc(OC)cc2)[C@H]2c3cc(C(=O)N(C)C)n(Cc4ccccn4)c3C[C@H]2CN1C(=O)c1ccccc1 | 1.01
COC(=O)[C@@]1(Cc2ccc(F)cc2)[C@H]2c3cc(C(=O)N4CCCC4)n(CCCNc4ncc(C(F)(F)F)cc4Cl)c3C[C@H]2CN1C(=O)c1ccccc1 | 1.01
O=C(CS)NCCCCCCNC(=O)[C@@H]1C[C@@H]2C(=O)NCC(=O)N2[C@@H]1c1cccc(OCCO)c1 | 2.38
CCOC(=O)C[C@H]1[C@H](OC(=O)c2ccccc2-c2ccccc2)[C@@H](NC(=O)CC(C)C)c2cc(OCCCO)ccc2N1C(=O)Cc1ccc(OC)cc1 | 0.587
COc1ccc([C@H]2OC[C@@H]3C[C@@H](Cc4ccccc4)C(=O)N32)cc1 | -0.59
COc1ccc(CCNC(=O)[C@@]2(C)c3ccccc3C(=O)N(C(C)C)[C@H]2c2ccc(CO)cc2)cc1 | 0.386
C=CCOC(=O)[C@@H]1[C@H]2C(=O)O[C@H](c3ccccc3)[C@H](c3ccccc3)N2[C@H](c2ccc(OCCOC(=O)[C@@H]3C[C@@H]4C(=O)NCC(=O)N4[C@@H]3c3ccc(O)cc3)cc2)[C@@]12C(=O)Nc1ccc(I)cc12 | 1.58

SMILES | z-score
O=C1C[C@@](C(=O)NCCN2CCOCC2)(c2ccc([N+](=O)[O-])cc2)[C@@H](c2ccc(CO)cc2)N1CC12CC3CC(CC(C3)C1)C2 | 1.24
COCCOC(=O)N1C(=O)[C@@]2(c3cc(C#CCC(C(=O)OC)C(=O)OC)ccc31)[C@H](C(=O)Nc1nc3ccccc3s1)[C@H]1C(=O)O[C@H](c3ccccc3)[C@H](c3ccccc3)N1[C@@H]2c1ccccc1OCCO | 0.599
COC(=O)[C@@]1(Cc2ccccc2)[C@H]2c3cc(C(=O)N(C)C)n(Cc4ccsc4Br)c3C[C@H]2CN1C(=O)c1ccccc1 | 0.923
CC1CC/C=C\[C@H]2OC34C=CCN(C(C)(C)C)C(=O)[C@H]3N(CCO)C(=O)[C@@H]4C2C(=O)O1 (stereo partly specified) | -0.474
C=C(CCCC)/C(=C/C[C@@H](OC(C)=O)c1ccc(OCCO)cc1)c1cnc2ccccc2c1 | 2.09
CC(C)C(O)C1C=CC2C(=O)N(c3ccccc3)C(=O)C2N1Nc1ccc([N+](=O)[O-])cc1 (stereo unspecified) | 0.928
C=C(COC)/C(=C/C[C@H](OC(C)=O)c1ccc(CO)o1)c1cc(C(=O)OC)ccc1OC | 0.672
COC(=O)[C@@]1(Cc2ccc(OC)cc2)[C@H]2c3cc(C(=O)N(C)C)n(C)c3C[C@H]2CN1C(=O)c1ccccc1 | 1.07
CCOC(=O)[C@H]1C/C=C/C[C@H](C(=O)OCC)C(=O)O[C@H]2[C@@H](OC)O[C@H](CO)[C@@H](OC(=O)c3c(OC)cccc3OC)[C@@H]2OC1=O | -0.083
CC(C)NC(=O)[C@@]1(c2ccc([N+](=O)[O-])cc2)CC(=O)N(C2CCCCC2)[C@@H]1c1ccc(CO)cc1I | 1.07
CN1C(=O)C2C=CC(C(O)c3ccc([N+](=O)[O-])cc3)N(N3CCCCC3)C2C1=O (stereo unspecified) | -0.0207
COCCOC(=O)N1C(=O)[C@@]2(c3cc(C#CCNC(N)=O)ccc31)[C@H](C(=O)N1CCN(c3ncccn3)CC1)[C@H]1C(=O)O[C@H](c3ccccc3)[C@H](c3ccccc3)N1[C@@H]2c1ccc(OCCO)cc1 | 1.26
O=C1NC(=O)C2C1C=CC(C(O)c1cc(C(F)(F)F)cc(C(F)(F)F)c1)N2Nc1ccccn1 (stereo unspecified) | -0.0477
COCCOC(=O)N1C(=O)[C@@]2(c3ccccc31)[C@H](C(=O)N1CCc3cc(OC)c(OC)cc3C1)[C@H]1C(=O)O[C@H](c3ccccc3)[C@H](c3ccccc3)N1[C@@H]2c1ccc(OCCO)cc1 | 0.757
COC(=O)C(CC#Cc1ccc2c(c1)[C@]1(C(=O)N2)[C@H](C(=O)Nc2nc3ccccc3s2)[C@H]2C(=O)O[C@H](c3ccccc3)[C@H](c3ccccc3)N2[C@@H]1c1ccccc1OCCO)C(=O)OC | -0.174
CN1C(=O)C2C=CC(C(O)c3ccccc3)N(N(c3ccccc3)c3ccccc3)C2C1=O (stereo unspecified) | -0.284
COC(=O)[C@@]1(CCS(=O)(=O)c2ccccc2)N=C(c2ccc(OCCCO)cc2)O[C@H]1c1ccccc1CN=[N+]=[N-] | 1.26
COC(=O)[C@H](Cc1ccccc1)N1CC2=C[C@@H](C3CC3)n3c(=O)n(C)c(=O)n3[C@H]2[C@@H]1[C@@H](O)Cc1ccccc1 | 0.645
